Structures are written as SMILES. This is part of a sample that, as a whole, favours compounds with a hit. Of some 83,000 tested, about 20% had one in any assay.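 The test compound was applied at a single concentration to cells in 96-well plates for 48 hours, and percent growth was recorded.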 Values without a mark were called inactive. Calls of active or inactive are those of the source. The calls were made as follows: active = growth percent below 10; inactive = the rest.

For this assay, the system named is HCT-15 colon. Description: NCI-60 one-dose screen, 48 h (100 = growth as untreated, 0 = no growth, -100 = all killed). The note with it: 10 µM unless noted.
`O=C1Nc2ccccc2/C1=C/c1cn(C(=O)c2c(Cl)cccc2Cl)c2ccccc12`: the growth was 31%.
For `C=CCn1c(C)nc2cc(Nc3nc(N4CCCC4)nc4ccccc34)ccc21`, the growth is 79.4%.
Consider `COc1ccc2nc(NNC(=O)c3cnccn3)c3cccn3c2c1`, for which the growth was -19.5% (active).
As for `CC(=O)OC1CCC2(C)C(=CC3C4CCC(=O)C4(C)CCC32)C1` (stereo not given), the growth was 98.2%.
As to `Cc1ccc(-n2c(-c3ccccc3)c(-c3ccccc3)c3c(SCC(=O)n4[nH]c(N)cc4=O)ncnc32)cc1`, the growth is 101%.
For the molecule `C[C@@H]1N=C(c2ccc3ccccc3n2)Nc2nc3ccccn3c2C1=O`, the growth is 86.8%.
With `N[C@@H](CCCCNCC(=O)O)C(=O)O`, the growth was 98.8%.
On to `Clc1cccc(Cl)c1C(Nc1nc2ccccc2s1)Nc1nc2ccccc2s1`, for which the growth is 83.6%.
With `COc1cc(/C=C/C(=O)c2c(C)nc3ccccc3c2C)ccc1OCCCN1CCN(C(=O)c2ccco2)CC1`, the growth is 76.2%.
The result for `Cc1ccc(Cc2cnc(NC(=O)c3ccc4noc(-c5ccccc5)c4c3)s2)cc1` reads 88.6%.
As for `CC(=O)c1nc(Nc2ccc(C)cc2)sc1C`, the growth is 94.1%.
The result for `Cc1c(C(=O)OC(=NC2CCCCC2)NC2CCCCC2)sc2c1c(=O)nc1c(C#N)n[nH]n12` reads 114%; that for `O=C(CCc1nnc(CN(c2ccccc2)c2ccccc2)o1)c1nc2ccccc2[nH]1`, 97.4%.
Turning to `O=C(CC(SCc1ccccc1)c1ccccc1)c1ccccc1` (stereo not given), the growth was 74.4%.
Consider `COc1ccc(-c2nc3ccc4[nH]ncc4c3c3c2CCCC3)cc1B(O)O`, for which the growth is 34.4%.

Values taken from PubChem BioAssay (NCI).
